Among the data in PubChem BioAssay (EPA / NIEHS) are outcome and AC50 values, retold here.

Structures are written as SMILES. Calls of active or inactive are those of the source. How the source made its calls: active means hit-call score of the fitted dose curve at least 0.9, where 1 is the maximum; inactive means score below 0.9.

The target of the assay is Estrogen receptor (Homo sapiens) (UniProt P03372). Description: CCTE_Deisenroth_AIME_384WELL_LUC_Shift: CCTE's 384-well Estrogen Receptor Transactivation Assay with AIME metabolic competence data shift (ERTA luciferase; difference in metabolism positive and negative), Deisenroth Lab (AID 2284041).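 Further: shift is response with S9 minus without S9 so positive means metabolism raised ER signal.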 As for the experimental part: CCTE_Deisenroth_AIME_384WELL (AIME metabolism assay) is a cell-based, single-readout assay that uses VM7Luc4E2, a human mammary gland/breast cell line, with measurements taken at 24 hour after chemical dosing in a 384-well plate.CCTE_Deisenroth_AIME_384WELL_LUC_Shift is one of two analysis components calculated from the CCTE_Deisenroth_AIME_384WELL assay. […] AIME is optimized to impart phase I hepatic metabolism using phenobarbital/beta-naphthoflavone induced hepatic S9 from male Sprague Dawley rats. Parent chemicals are incubated for 2 hours in the AIME assay prior to transfer to the VM7Luc ERTA assay plate. […] The metabolic curve shift response is defined as the pairwise difference between the positive (AEID 2488) and negative (AEID 2490) normalized response values at each concentration for a given chemical across replicate experiments. The pairwise differences form the basis for a concentration-response curve. Standard curve fit analysis identfiied chemicals where the calculated shift was greater than the shift-derived baseline cutoff. A positive hit designation in this endpoint indicates a significant shift trend in the positive direction for bioactivation.
Sequence of Estrogen receptor (Homo sapiens) (P03372 whole entry, looked up): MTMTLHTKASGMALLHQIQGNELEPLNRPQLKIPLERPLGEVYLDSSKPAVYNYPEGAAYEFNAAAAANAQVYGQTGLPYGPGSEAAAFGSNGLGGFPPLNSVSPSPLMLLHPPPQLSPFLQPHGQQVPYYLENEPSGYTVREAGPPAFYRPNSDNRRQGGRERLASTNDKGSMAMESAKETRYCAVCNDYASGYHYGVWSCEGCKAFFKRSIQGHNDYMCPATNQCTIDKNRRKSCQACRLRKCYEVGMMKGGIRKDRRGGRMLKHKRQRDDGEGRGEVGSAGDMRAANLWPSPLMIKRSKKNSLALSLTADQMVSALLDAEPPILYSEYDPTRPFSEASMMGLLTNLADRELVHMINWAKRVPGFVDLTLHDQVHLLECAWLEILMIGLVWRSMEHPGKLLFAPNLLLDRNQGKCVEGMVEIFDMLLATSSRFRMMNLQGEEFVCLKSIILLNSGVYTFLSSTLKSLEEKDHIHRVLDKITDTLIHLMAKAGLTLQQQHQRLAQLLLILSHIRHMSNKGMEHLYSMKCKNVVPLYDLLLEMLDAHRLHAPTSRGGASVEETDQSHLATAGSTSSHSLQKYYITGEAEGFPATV
The AIME procedure consists of a preparative "pre-stamping" step using a barium chloride/poly-L-lysine (PLL) solution followed by "stamping" the lid in alginate-hepatic S9 (metabolism positive) or alginate-water (metabolism negative) to form microspheres. Once stamping is completed, the AIME lids are placed in duplicate microplates (metabolism positive or negative) containing chemical solutions and incubated for two hours to facilitate metabolic reactions. The conditioned medium, containing parent chemical or metabolites, is then transferred to the cell-based VM7Luc Estrogen Receptor Transactivation Assay (ERTA) for 24 hours. A typical experimental design tests a 10-point concentration series (0.002 - 200 uM) for 8 compounds (96-well format)1 or 32 compounds (384-well format)2 in single technical replicate. AIME assay controls include trans-stilbene (bioactivated control) and ethylparaben (bioinactivated control). ERTA assay plate controls include 17-beta estradiol (positive control) and DMSO (solvent control). Experiments typically comprise a minimum of four experimental replicates (n=4).
In the case of `O=C(c1ccccc1)C1CCC1`, the result was inactive.

For the molecule `CCCCCCCCCCOS(=O)(=O)O`, the result was inactive.

Consider `O=C(C=Cc1ccccc1)OCc1ccccc1`, for which the AC50 was 22.9 µM (active).

As for `CCCCCCCC[N+](C)(CCCCCCCC)CCCCCCCC`, the result was inactive.

As to `CC=C1CC2C=CC1C2` (configuration not stated), the result was inactive.

On to `Cc1ccc(C(C)c2ccc(C)c(C)c2)cc1C`, for which the AC50 was 0.000413 µM (active).

Turning to `CCCCC(CC)CCC(CC(C)C)OS(=O)(=O)O` (configuration not stated), the result was inactive.

Take `CC1=NN(c2cc(S(=O)(=O)O)ccc2Cl)C(=O)C1N=Nc1ccccc1` (configuration not stated): the outcome was inactive.

Turning to `O=C1C(N(CO)C(=O)NCO)N(CO)C(=O)N1CO` (configuration not stated), the result was inactive.

Regarding `O=C(C(Cl)Cl)N1CCOC12CCCCC2`, the outcome was inactive.

With `CCCCCc1ccc(Cl)cc1`, the outcome was inactive.

As to `NC(CO)(CO)CO`, the outcome was inactive.

With `O=C1CCCC1`, the result was inactive.

`CCOC(=O)CC`: the result was inactive.

In the case of `O=S1(=O)OC(c2ccc(O)cc2)(c2ccc(O)cc2)c2ccccc21`, the result was inactive.

Consider `O=c1cc(-c2ccccc2)oc2ccccc12`, for which the result was inactive.

On to `CN(C)c1ccc(C(=N)c2ccc(N(C)C)cc2)cc1`, for which the result was inactive.

For the molecule `OC1CCCC1`, the result was inactive.

With `O=S(=O)(O)c1ccccc1C=Cc1ccc(-c2ccc(C=Cc3ccccc3S(=O)(=O)O)cc2)cc1`, the result was inactive.

With `Oc1ccc(Cl)cc1Cc1cc(Cl)ccc1O`, the result was inactive.

For the molecule `c1ccc2c(c1)ccc1cc3c(ccc4ccccc43)cc12`, the result was inactive.

Consider `C=CC(=O)NC(C)(C)CS(=O)(=O)O`, for which the outcome was inactive.

Turning to `CC(=O)OC(C)C`, the outcome was inactive.

On to `C=C1C2CCC(C2)C1(C)C` (configuration not stated), for which the outcome was inactive.

For `CCCCC/C=C\CCC=O`, the result was inactive.

Take `CCN(CCC#N)c1ccc(N=Nc2c(Cl)cc([N+](=O)[O-])cc2Cl)cc1`: the result was inactive.

For the molecule `CO[Si](OC)(OC)c1ccccc1`, the outcome was inactive.
